According to PubChem BioAssay:
Active and inactive are the calls of the source.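 How the source made its calls, unless noted: active means fluorescence slope higher than the sample average by over 3 SD (cut at about -0.22 in these data, passing the limit was not always enough); inactive means the rest.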

How the values were obtained:
[1] = inhibitors of TNFa-induced NFkB p65 translocation, primary screen, imaging, HUVEC, MLSMR starter and 10KST1 sets (AID 438;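 active means inhibition above 20% together with a positive visual image hit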;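 further: compound added about 3h40 before a 20 min TNFalpha stimulation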;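 on inhibition: signal is the nuclear over cytoplasmic p65 intensity ratio per well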); settings: HUVEC TNFa-induced p65 nuclear translocation; cell count: measured here: nuclei count (cytotoxicity indicator), at 2.08 µM; inhibition: at 2 µM, stronger effect = higher value, 0% TNFa-plus-vehicle, 100% no-TNFa wells
[2] = inhibitors of mutant huntingtin aggregation, primary screen, imaging, exon1htt(103Q)mCFP cells, high-content imaging (AID 483;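 active means visual image review flags a hit and inhibition of aggregation exceeds 20%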;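 further: compound exposure lasted 3 days before fixation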;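 on nuclei count: percent of the per-plate median nuclei count of sample wells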); settings: exon1htt(103Q)mCFP cell line, aggregate imaging, at 2 µM; inhibition of aggregation: stronger effect = higher value; nuclei count: measured here: cell count, toxicity
[3] = inhibitors of E-selectin induction by TNFa, primary screen, imaging, HUVEC, immunofluorescence, MLSMR starter and 10KST1 sets (AID 487;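 active means visually confirmed hit in the image check and inhibition above 20%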;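 on inhibition: signal is fraction of cell area covered by stained E-selectin grains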;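 on nuclei count: 100% = median nuclei count of all wells on the same plate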); settings: HUVEC TNFalpha-induced E-selectin immunofluorescence imaging, at 2 µM; inhibition: stronger effect = higher value; nuclei count: measured here: cell number, toxicity
[4] = target: Voltage-gated potassium channel subunit beta-2 (Rattus norvegicus) (UniProt P62483); test: KvBeta enzyme negative modulators, primary screen, biochemical, NADPH fluorescence (AID 622); settings: recombinant KvBeta, 4-cyanobenzaldehyde reduction, at 10 µM, stronger effect = higher value;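 further: slope of raw intensity against log time taken from 70 to 1610 s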
[5] = target: Voltage-gated potassium channel subunit beta-2 (Rattus norvegicus) (UniProt P62483); test: KvBeta positive modulators, primary screen, biochemical, NADPH fluorescence (AID 623;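 active means NADPH fluorescence slope more negative than the mean of all samples by about 3 SD, 99.7% confidence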;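 further: fluorescence intensity change per second fitted from 20 to 320 s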); settings: Recombinant KvBeta, NADPH fluorescence decrease slope, 10 min; at 10 µM; stronger effect = lower value
[6] = target: Alpha-2C adrenergic receptor (Homo sapiens) (UniProt P18825); test: modulators of alpha2C/GIRK thallium flux, primary screen, cell-based, HEK293 alpha2C/GIRK1/2 (AID 624;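 active means fluorescence slope after compound addition differing from the mean of all screened samples at 99.7% confidence, in either direction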;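 further: slope of fluorescence ratio to pre-addition baseline per second over 15 to 24 s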); settings: thallium flux BTC fluorescence, at 10 µM, actives lie on both sides
[7] = inhibitors of Sendai virus-induced IRF3 signaling, primary screen, TLR/RLR signaling modifier project, cell-based, Sendai virus stimulus, luciferase, 10K MLSCN set (AID 602276;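 active means inhibition at or above 50% at 10 µM; inactive means inhibition below 50%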;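 further: firefly luciferase from ISG56 promoter only with Renilla not read in this screen; 0% = Sendai virus plus DMSO and 100% = medium plus DMSO without virus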); settings: HEK293 RL24 IRF3 luciferase reporter, at 10 µM, stronger effect = higher value
[8] = inhibitors of poly I:C-induced TLR3 signaling, primary screen, cell-based, poly I:C stimulus, luciferase, 10K MLSCN set (AID 602277;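 active means inhibition of the reporter signal at or above 50%; inactive means inhibition below 50%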); settings: HEK293-TLR3 RL24 IRF3 luciferase reporter, at 10 µM, stronger effect = higher value

Chain of Voltage-gated potassium channel subunit beta-2 (Rattus norvegicus) (P62483 whole entry, looked up): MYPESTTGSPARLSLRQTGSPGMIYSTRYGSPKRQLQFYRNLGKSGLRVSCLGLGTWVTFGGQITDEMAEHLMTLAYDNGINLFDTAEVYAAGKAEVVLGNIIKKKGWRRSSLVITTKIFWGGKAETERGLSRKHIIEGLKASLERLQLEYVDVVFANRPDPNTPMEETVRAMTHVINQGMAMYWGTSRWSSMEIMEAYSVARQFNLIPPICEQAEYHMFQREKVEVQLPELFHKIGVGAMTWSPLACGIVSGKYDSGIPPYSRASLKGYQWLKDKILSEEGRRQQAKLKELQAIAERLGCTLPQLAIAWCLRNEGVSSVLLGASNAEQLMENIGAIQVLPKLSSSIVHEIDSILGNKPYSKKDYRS
Chain of Alpha-2C adrenergic receptor (Homo sapiens) (P18825 whole entry, looked up): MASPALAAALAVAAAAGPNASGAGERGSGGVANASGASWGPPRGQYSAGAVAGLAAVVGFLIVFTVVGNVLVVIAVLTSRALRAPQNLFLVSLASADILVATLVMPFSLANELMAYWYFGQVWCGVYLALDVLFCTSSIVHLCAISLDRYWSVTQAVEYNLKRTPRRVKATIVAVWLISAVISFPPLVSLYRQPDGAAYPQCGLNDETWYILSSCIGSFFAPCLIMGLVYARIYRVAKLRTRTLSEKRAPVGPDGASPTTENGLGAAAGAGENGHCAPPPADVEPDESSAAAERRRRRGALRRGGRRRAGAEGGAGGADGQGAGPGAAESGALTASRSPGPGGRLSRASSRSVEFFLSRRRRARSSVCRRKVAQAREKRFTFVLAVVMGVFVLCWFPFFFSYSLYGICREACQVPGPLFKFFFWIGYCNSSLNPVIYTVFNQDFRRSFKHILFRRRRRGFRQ

Row | Compound | cell count [1] | inhibition [1] | inhibition of aggregation [2] | nuclei count [2] | inhibition [3] | nuclei count [3] | fluorescence slope [4] | NADPH fluorescence slope [5] | slope [6] | inhibition [7] | inhibition [8]
1 | CC(NS(=O)(=O)c1ccccc1)C(c1cccs1)N1CCN(C)CC1 (stereo not drawn) | 445 | -6.7% (inactive) | -18.1% (inactive) | 111% | -262% (inactive) | 137% | -0.321 (inactive) | -9.7e-06 (inactive) | 0.00347 (inactive) | 20.5% (inactive) | 36.2% (inactive)
2 | CCCCCC1CC(CC(C)C(=O)Nc2nncs2)C(=O)O1 (stereo not drawn) | 629 | -7.3% (inactive) | -20.6% (inactive) | 112% | -68% (inactive) | 85.5% | -0.369 (inactive) | 2.3e-05 (inactive) | 0.00624 (inactive) | 11.3% (inactive) | 20.7% (inactive)
3 | Cc1nc2scc(-c3ccco3)c2c(=O)n1/N=C/N(C)C | 453 | -4.8% (inactive) | -22.8% (inactive) | 86.6% | -35.6% (inactive) | 116% | -0.342 (inactive) | -6.4e-05 (inactive) | 0.00533 (inactive) | -2.39% (inactive) | 3.07% (inactive)
4 | Cc1cc(C)n(S(=O)(=O)c2cc(C(=O)O)c(Cl)cc2Cl)n1 | 432 | -0.5% (inactive) | -10.2% (inactive) | 110% | -83.9% (inactive) | 98.4% | -0.387 (inactive) | 4.4e-06 (inactive) | 0.00497 (inactive) | 13.3% (inactive) | 10.3% (inactive)
5 | CC(C)C(C(=O)Nc1ccc2c(c1)OCCO2)N1C(=O)c2ccccc2C1=O (stereo not drawn) | 552 | -4.3% (inactive) | 7% (inactive) | 104% | -63.7% (inactive) | 147% | -0.3 (inactive) | 1.8e-07 (inactive) | 0.00511 (inactive) | 2.16% (inactive) | 12.8% (inactive)
6 | Cc1cccc(Cn2c(SCC(=O)Nc3ccccc3)nc3c2c(=O)[nH]c(=O)n3C)c1 | 467 | 5.4% (inactive) | 44.6% (inactive) | 83.4% | 4.7% (inactive) | 89.8% | -0.394 (inactive) | 2.9e-05 (inactive) | 0.0074 (inactive) | 14.6% (inactive) | 13.4% (inactive)
7 | CSc1nc(C)cc(Oc2ccc(=O)n(C)n2)n1 | 380 | -0.7% (inactive) | 1.1% (inactive) | 101% | -30.2% (inactive) | 109% | -0.478 (inactive) | -4.2e-06 (inactive) | 0.00506 (inactive) | 1.26% (inactive) | 22.5% (inactive)
8 | c1cn2cc(CSC3CCCCC3)nc2s1 | 641 | 11% (inactive) | 12.1% (inactive) | 107% | -53.3% (inactive) | 140% | -0.585 (inactive) | -4.6e-05 (inactive) | 0.00605 (inactive) | -32.1% (inactive) | -53% (inactive)
9 | COc1ccc(-c2cc3ccc(OCc4nn[nH]n4)cc3oc2=O)cc1 | 399 | -17.5% (inactive) | 5.4% (inactive) | 81.6% | -24.5% (inactive) | 84.5% | -0.00551 (active) | 1.1e-06 (inactive) | 0.00437 (inactive) | 8.69% (inactive) | -13% (inactive)
10 | COC(=O)c1cc2oc(C)cc2n1CC(=O)Nc1ccc(C)c(C)c1 | 386 | 9.1% (inactive) | 6.1% (inactive) | 103% | -84.5% (inactive) | 115% | -0.337 (inactive) | -1.2e-05 (inactive) | 0.00552 (inactive) | -0.339% (inactive) | 4.84% (inactive)
11 | Cc1cc(C)n(CC(=O)O)n1 | 341 | -1.8% (inactive) | -4.2% (inactive) | 102% | -49.5% (inactive) | 121% | -0.317 (inactive) | -5.4e-05 (inactive) | 0.0047 (inactive) | 12.8% (inactive) | 18.3% (inactive)
12 | Cc1cc(N2CCOCC2)nc2ccc(NC(=O)C3CCC(C)CC3)cc12 (stereo not drawn) | 434 | -2.7% (inactive) | -22.1% (inactive) | 127% | -132% (inactive) | 123% | -0.549 (inactive) | 1.5e-05 (inactive) | 0.00409 (inactive) | -9.82% (inactive) | -31.3% (inactive)
13 | CCOC(=O)CSc1nc2c(c(-c3ccc(C)o3)c1C#N)CCCC2 | 430 | -4.4% (inactive) | -20.4% (inactive) | 100% | -63.3% (inactive) | 128% | -0.447 (inactive) | -9.4e-05 (inactive) | 0.00861 (inactive) | 10.2% (inactive) | 18.3% (inactive)
14 | COc1ccc(C2/C(=C(/O)c3ccccc3)C(=O)C(=O)N2C)cc1 (stereo not drawn) | 424 | -0.5% (inactive) | 7.8% (inactive) | 106% | -25.9% (inactive) | 110% | -0.369 (inactive) | 4.1e-06 (inactive) | 0.00577 (inactive) | 14.9% (inactive) | 37.5% (inactive)
15 | CCCCn1c(NCCC)nc2c1c(=O)[nH]c(=O)n2C | 383 | -6.2% (inactive) | -0.7% (inactive) | 114% | -38% (inactive) | 124% | -0.402 (inactive) | -0.000106 (inactive) | 0.00598 (inactive) | 16% (inactive) | 29.1% (inactive)
16 | CC(=O)OC1c2ccccc2C(=O)N1c1ccccc1C (stereo not drawn) | 590 | 9% (inactive) | -20.1% (inactive) | 85.9% | -51.8% (inactive) | 115% | -0.586 (inactive) | -1.7e-05 (inactive) | 0.00543 (inactive) | 10.3% (inactive) | 22.9% (inactive)
17 | CC1(C)Cc2cccc(OCC(=O)O)c2O1 | 635 | -2.7% (inactive) | -1% (inactive) | 100% | -111% (inactive) | 108% | -0.423 (inactive) | -2.7e-05 (inactive) | 0.00676 (inactive) | 11.4% (inactive) | 17.1% (inactive)
18 | c1ccc(-c2nnc(CSc3nncs3)o2)cc1 | 322 | 16.3% (inactive) | -19% (inactive) | 110% | -49.2% (inactive) | 106% | -0.402 (inactive) | -2e-05 (inactive) | 0.00275 (inactive) | -21.1% (inactive) | -78.9% (inactive)
19 | COc1cccc(C2=NOC(C(=O)N3CCc4ccccc4C3)C2)c1 (stereo not drawn) | 606 | 4.7% (inactive) | 11% (inactive) | 97.3% | 10.4% (inactive) | 107% | -0.605 (inactive) | -4.1e-05 (inactive) | 0.00592 (inactive) | -5.64% (inactive) | -15% (inactive)
20 | CCN1CCN(Cc2nc3c(c(=O)[nH]c(=O)n3C)n2Cc2ccccc2Cl)CC1 | 584 | 1% (inactive) | 7.9% (inactive) | 71.4% | -20.8% (inactive) | 95.5% | -0.583 (inactive) | -3.1e-05 (inactive) | 0.00512 (inactive) | 9.74% (inactive) | 29% (inactive)
21 | O=C(C1CCCO1)N1CCN(Cc2nc3ccccc3c(=O)[nH]2)CC1 (stereo not drawn) | 583 | 6.8% (inactive) | 14% (inactive) | 125% | -6.3% (inactive) | 104% | -0.421 (inactive) | 2.2e-05 (inactive) | 0.00673 (inactive) | 0.729% (inactive) | 31% (inactive)
22 | O=C(NC1=NCCS1)NC12CC3CC(CC(C3)C1)C2 | 357 | -3.3% (inactive) | 6.6% (inactive) | 96.6% | -52.9% (inactive) | 101% | -0.598 (inactive) | -3.4e-05 (inactive) | 0.00362 (inactive) | -1.24% (inactive) | 12.2% (inactive)
23 | COc1cccc(NC(=O)c2ccco2)c1 | 596 | 5.6% (inactive) | 7% (inactive) | 93.3% | 32.9% (inactive) | 96.1% | -0.401 (inactive) | 6.1e-06 (inactive) | 0.00282 (inactive) | -31.2% (inactive) | -128% (inactive)
24 | CCOc1ccc(S(=O)(=O)N2CCN(c3ccc(C)cc3C)CC2)cc1 | 821 | 5.7% (inactive) | -66.1% (inactive) | 98.4% | -30.7% (inactive) | 110% | -0.578 (inactive) | -2.7e-05 (inactive) | 0.00897 (inactive) | -5.26% (inactive) | 11.7% (inactive)
25 | Cc1cc(Nc2ccccc2N2CCOCC2)n2ncnc2n1 | 226 | 2% (inactive) | 13.7% (inactive) | 89% | -16.1% (inactive) | 97% | -0.588 (inactive) | 7.3e-06 (inactive) | 0.00567 (inactive) | 21.9% (inactive) | 44.1% (inactive)
26 | CCOCCCNC(=O)Cn1cc2c(n1)CCCCC2 | 486 | -2.3% (inactive) | 19.4% (inactive) | 88.9% | -25.4% (inactive) | 109% | -0.605 (inactive) | -1.2e-05 (inactive) | 0.00693 (inactive) | 3.75% (inactive) | 19.9% (inactive)
27 | Cc1ccc(C2C(C(=O)c3sc(C)nc3C)=C(O)C(=O)N2CCN(C)C)o1 (stereo not drawn) | 387 | -7.6% (inactive) | -12.7% (inactive) | 107% | -161% (inactive) | 127% | -0.351 (inactive) | -4.5e-05 (inactive) | 0.00504 (inactive) | 7.21% (inactive) | 6.57% (inactive)
28 | CCOc1cccc2cc(C(=O)N3CCN(C/C=C/c4ccccc4)CC3)c(=O)oc12 | 596 | -3.6% (inactive) | -2.4% (inactive) | 103% | -80.4% (inactive) | 133% | -0.236 (inactive) | -4e-05 (inactive) | 0.00413 (inactive) | 1.41% (inactive) | -10.8% (inactive)
